KB-V1 MDR tox = KB-V1 MDR subline cytotoxicity | KB-V1 MDR cells viability, CellTiter-Glo, 72 h | Potency, µM (highest dose often 46.1 µM), usual class: cytotoxic | 400,000 compounds, 3.4% hits | AID 1347076; also: % is scaled to controls: 0 for no effect and ±100 for the full control effect; nearly all actives have a fitted effect of over 60% in size
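Drug-selected KB-V1 cells, grown in DMEM lacking phenol red with 10% FBS, receive compound titrations; after three days at 37 degrees C, surviving cell ATP is quantified by CellTiter-Glo luminescence and responses normalized and curve-fitted.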
MCF10A rerep = DNA re-replication induction in MCF 10a cells; 350,000 compounds, 2.9% hits; Potency, µM (highest dose often 46.1 µM), for the others: at the highest dose activity, positive = re-replication, most hits filed as activators; AID 624296; MCF 10A DNA re-replication, Hoechst nuclear intensity, 48 h; also: % of control where 0% means no effect; nearly all actives have a fitted effect of over 50% in size
SW480 rereplic = induces DNA re-replication in SW480 colon adenocarcinoma cells; SW480 DNA re-replication, Hoechst DNA content imaging, 48 h; Potency, µM (titrated, usually from 46.1 µM), for the others: top-dose re-replication activation, usual class: activators; 340,000 compounds, 1.8% hits; AID 624297; also: % of control where 0% means no effect; nearly all actives have a fitted effect of over 55% in size
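Image-based DNA-content assay: after two days of treatment, nuclei were labelled with the DNA dye Hoechst and imaged, and hits were compounds raising the count of nuclei showing high fluorescence intensity.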
KB-3-1 cytotox = kills parental KB-3-1 adenocarcinoma cells. Potency, µM (titrated, usually from 46.1 µM), usual class: cytotoxic. AID 1347075. KB-3-1 viability, CellTiter-Glo ATP luminescence, 72 h. 400,000 compounds, 1.4% hits; also: % is scaled to controls: 0 for no effect and ±100 for the full control effect; nearly all actives have a fitted effect of over 60% in size
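KB-3-1 parental drug-naive adenocarcinoma cells in DMEM/10% FBS, incubated 72 h at 37 C with pin-transferred compounds across a concentration series. Viability by CellTiter-Glo luminescence; concentration-response curves fitted after normalization.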
HT1080 IDH1KD tx = kills HT-1080 cells with IDH1 knockdown; HT-1080 IDH1 knockdown viability, ATP luminescence, 48 h; Potency, µM (top dose mostly 46.1 µM), inactives show top-dose activity, negative = toxicity, hits mostly cytotoxic; 360,000 compounds, 2% hits;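 also: 0% = DMSO wells and -100% = cell-free medium wells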
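After a 2 h attachment period, IDH1KD HT-1080 cells took pin-transferred compound for 48 h at 37 °C; ATP-based luminescence after 10 min room-temperature reagent incubation reported viability.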
HT1080-NT tox = kills 2HG-producing HT-1080-NT fibrosarcoma cells; HT-1080-NT fibrosarcoma viability, CellTiter-Glo ATP luminescence, 48 h; Potency, µM (top dose mostly 46.1 µM), without a hit: at the top dose activity, negative = less viability, actives largely listed as cytotoxic; 360,000 compounds, 1.6% hits; AID 686970;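 also: NT is the 2HG producing partner of a matched IDH1 knockdown line; 0% = DMSO-treated cells and -100% = media-only wells without cells; nearly all actives have a fitted effect of over 55% in size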
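Compounds were tested in concentration-response format on HT-1080-NT cells for 48 hours at 37 degrees C. Cell viability came from CellTiter-Glo luminescence; curves were classified by r2, response magnitude and activity.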
An asterisk follows results filed as active; i = inactive; ? = inconclusive; . = no result given; [ ] = remark or other dose. This is a sample that favours compounds with a hit; in the whole collection about 8% have one here. Calls follow the shape of the dose curve; as a rule, active = well fitted curve in the direction sought with a large enough effect; inconclusive = small, poorly fitted or top-dose-only effect, or another doubt; inactive = no such curve, though single readings can be large; an effect the other way counts as inactive or inconclusive. Potency is read from the fitted curve at half-maximal effect.

SMILES | KB-V1 MDR tox | MCF10A rerep | SW480 rereplic | KB-3-1 cytotox | HT1080 IDH1KD tx | HT1080-NT tox
COc1ccc(N2CCN(C(=O)c3nc(-c4ccc(Cl)cc4)n4c3CCCCC4)CC2)cc1 | i | . | . | i | . | .
COc1ccc(N2C(=O)CC(Sc3ncn[nH]3)C2=O)c(OC)c1 (stereo not drawn) | i | 2.3µM* | 7.3µM* | i | 10µM* | ?
O=C(NCc1ccccc1)Nc1nnc(-c2ccncc2)s1 | i | . | . | i | . | .
COCCn1c(C)cc(C2=NNC(=NC3CC3)SC2)c1C | ? | ? | -6% | i | ? | ?
O=C(CSc1nnc(CNC(=O)c2c(F)cccc2Cl)o1)Nc1ccccc1F | i | . | . | i | . | .
C=C1CC2(CC(c3ccccc3)OC(c3ccccc3)C2)OC1=O (stereo not drawn) | ? | 12µM* | ? | ? | 16µM* | ?
N#CCSc1nnc(COc2cccc3ccccc23)n1-c1cccc(Cl)c1 | ? | ? | 1% | i | ? | ?
COC(=O)c1ccc(OC)c(CSc2nnc(COc3ccccc3)o2)c1 | 21µM* | 4% | -1% | i | ? | -2%
Cc1nn(Cc2c(F)c(F)c(F)c(F)c2F)c(C)c1NC(=O)c1c(-c2ccccc2)nn(-c2ccccc2)c1C | i | 23µM* | 6% | i | ? | ?
COc1ccc(-n2cc(CNCCN3CCOC3=O)c(-c3ccccc3Cl)n2)cc1 | i | 7% | -6% | i | -8% | -3%
COC(=O)[C@H]1[C@H]2CC3c4[nH]c5ccccc5c4CCN3C[C@@H]2CC[C@@H]1O (stereo partly drawn) | . | -2%[20.6 µM] | -8% | . | . | .
COc1ccc(Nc2nc(NCC3CCCO3)c3ccccc3n2)c(OC)c1 (stereo not drawn) | i | -1% | -7% | i | ? | ?
COc1cccc(CNC(=O)C2CCCN(S(=O)(=O)c3ccc4c(ccn4C)c3)C2)c1OC (stereo not drawn) | i | . | . | i | . | .
CCC(CC)NC(=O)c1cccc(Oc2ccccc2)c1 | 23µM* | 2% | 9% | i | -7% | -9%
CCc1ccc(/C=C2\SC(=S)N(CCCC(=O)NCCCN3CCOCC3)C2=O)cc1 | i | . | . | i | ? | -18%
NNC(=O)c1ccc2nc(-c3ccc(Br)cc3)cn2c1 | i | 8% | ? | i | ? | 18µM*
COc1cc(C)c(NC(C)C(=O)c2c(C)[nH]c3ccccc23)cc1OC (stereo not drawn) | i | . | . | i | . | .
CCc1nn(CC(=O)NC(C)CC)c(=O)c2cc3occc3n12 (stereo not drawn) | i | . | . | i | . | .
CC(=O)OCC(=O)C1CCC2C3CCC4=CC(=O)C=CC4(C)C3CCC12C (stereo not drawn) | 16µM* | 2% | -1% | i | 20% | 14%
CC1Oc2ccccc2N(CC(=O)Nc2ccc3c(c2)OCO3)C1=O (stereo not drawn) | 21µM* | 3% | -8% | i | -7% | 12%
CSc1ccc(CCNc2ncnc3onc(C)c23)cc1 | i | . | . | ? | . | .
CCO[C@@H]1OC(C(=O)NCc2nc3ccccc3[nH]2)=C[C@H](C2CC2)[C@H]1CCCO | i | ? | ? | 5.2µM* | ? | 18µM*
COc1ccc(CN=C2NN=C(c3ccc(Cl)cc3)CS2)cc1 | i | -8% | -1% | i | 24% | 18%
O=[N+]([O-])c1ccc(/C=N/N/C(=N/c2ccccn2)c2ccccn2)cc1 | ? | 3% | -5% | i | 10µM* | ?
CCc1cccc(C)c1NC(=S)NCc1ccc2c(c1)cc(C)n2C | i | 15µM* | 15µM* | ? | -2% | -4%
SMILES | KB-V1 MDR tox | MCF10A rerep | SW480 rereplic | KB-3-1 cytotox | HT1080 IDH1KD tx | HT1080-NT tox
COC(=O)c1[nH]c2ccc(Br)cc2c1NC(=O)CN1CCN(C2CCCCC2)CC1 | ? | ? | ? | ? | 18µM* | 23µM*
O=C(CSc1nnc(-c2cccs2)o1)Oc1ccc(Cl)cc1 | i | . | . | i | . | .
N#CCC1c2ccccc2CCN1C(=O)Nc1ccc(Cl)cc1 (stereo not drawn) | i | 1% | -3% | i | -30% | 7%
Cc1cc(NC(=O)c2ccc(Cl)cc2)n(CCOC(=O)c2ccc(Cl)cc2)n1 | ? | 4% | 1% | i | -24% | -23%
COc1ccc(CNc2nc3c(c(=O)n(C)c(=O)n3C)n2Cc2ccccc2Cl)cc1 | i | . | . | i | . | .
Cc1ccc(-c2cc(C(F)F)n3ncc(C(=O)N4CCc5ccccc54)c3n2)cc1 | 5.8µM* | 2.6µM* | 7.3µM* | i | 2.3µM* | 2.9µM*
COc1ccc(-n2nc3cc(C)c(NC(=O)c4ccc(-c5ccc(Br)cc5)o4)cc3n2)cc1 | i | . | . | i | . | .
CC1CC1C(=O)Nc1ccc(S(=O)(=O)N2CCCCC2)cc1 (stereo not drawn) | 10µM* | 15% | -12% | i | -2% | -4%
O=S(=O)(c1ccc(SCCOc2ccccc2)nc1)N1CCCC1 | i | 1% | -3% | i | 9% | 0%
O=C(CSc1nnc(-c2cccnc2)n1Cc1ccco1)c1ccc2ccccc2c1 | 15µM* | 4% | -3% | i | 15% | 21%
Nc1c(-c2nc(-c3ccccc3Cl)no2)nnn1-c1ccccc1C(F)(F)F | i | . | . | i | . | .
N#CC1CN(C(c2ccccc2)c2ccccc2)C1 | i | -1% | -5% | i | 4% | 5%
N#Cc1c(SCC(=O)Nc2nc3ccccc3s2)sc2c(O)cc(=O)[nH]c12 | i | ? | 18µM* | i | 2% | -1%
COc1ccc(-n2ncc3c(N4CCN(c5cccc(C)c5)C(C)C4)ncnc32)cc1 (stereo not drawn) | ? | . | . | 21µM* | . | .
Cc1ccc(NC2=C(Cl)C(=O)c3ccccc3C2=O)cc1 | i | 7.3µM* | 4.1µM* | ? | -6% | 3%
CCCN(C(=O)c1cc2c(=O)oc3ccccc3c2s1)c1ccccc1C | i | . | . | ? | . | .
COc1ccc(-n2ncc3c(N4CCN(c5cc(C)ccc5C)CC4)ncnc32)cc1 | i | 2% | -10% | i | 2% | -1%
COc1cc2c(cc1OC)C1=C(C#N)CC/C(=N\S(=O)(=O)c3cccc(Cl)c3)N1CC2 | 16µM* | 2% | 4% | ? | ? | -14%
COc1ccccc1NC(=O)CN1CCN(CC(=O)Nc2ccc(OCc3ccccc3)cc2)CC1 | ? | 5% | 14% | i | ? | ?
